Source: PMC4336329 (PLoS ONE, 2015)
The campaign covered roughly 310,000 compounds. About 14,000 (4.5%) showed an effect of 50% or more. The effect is printed as a negative number. The list comes from a sample in which strong results are over-represented; it also holds similar structures and randomly drawn compounds.

biological target: human ether-à-go-go-related gene (hERG) potassium channel (human, UniProt Q12809); experiment: primary screen, population patch clamp on CHO cells stably expressing hERG; higher = less effect of the substance
Sequence (Q12809 whole entry, looked up): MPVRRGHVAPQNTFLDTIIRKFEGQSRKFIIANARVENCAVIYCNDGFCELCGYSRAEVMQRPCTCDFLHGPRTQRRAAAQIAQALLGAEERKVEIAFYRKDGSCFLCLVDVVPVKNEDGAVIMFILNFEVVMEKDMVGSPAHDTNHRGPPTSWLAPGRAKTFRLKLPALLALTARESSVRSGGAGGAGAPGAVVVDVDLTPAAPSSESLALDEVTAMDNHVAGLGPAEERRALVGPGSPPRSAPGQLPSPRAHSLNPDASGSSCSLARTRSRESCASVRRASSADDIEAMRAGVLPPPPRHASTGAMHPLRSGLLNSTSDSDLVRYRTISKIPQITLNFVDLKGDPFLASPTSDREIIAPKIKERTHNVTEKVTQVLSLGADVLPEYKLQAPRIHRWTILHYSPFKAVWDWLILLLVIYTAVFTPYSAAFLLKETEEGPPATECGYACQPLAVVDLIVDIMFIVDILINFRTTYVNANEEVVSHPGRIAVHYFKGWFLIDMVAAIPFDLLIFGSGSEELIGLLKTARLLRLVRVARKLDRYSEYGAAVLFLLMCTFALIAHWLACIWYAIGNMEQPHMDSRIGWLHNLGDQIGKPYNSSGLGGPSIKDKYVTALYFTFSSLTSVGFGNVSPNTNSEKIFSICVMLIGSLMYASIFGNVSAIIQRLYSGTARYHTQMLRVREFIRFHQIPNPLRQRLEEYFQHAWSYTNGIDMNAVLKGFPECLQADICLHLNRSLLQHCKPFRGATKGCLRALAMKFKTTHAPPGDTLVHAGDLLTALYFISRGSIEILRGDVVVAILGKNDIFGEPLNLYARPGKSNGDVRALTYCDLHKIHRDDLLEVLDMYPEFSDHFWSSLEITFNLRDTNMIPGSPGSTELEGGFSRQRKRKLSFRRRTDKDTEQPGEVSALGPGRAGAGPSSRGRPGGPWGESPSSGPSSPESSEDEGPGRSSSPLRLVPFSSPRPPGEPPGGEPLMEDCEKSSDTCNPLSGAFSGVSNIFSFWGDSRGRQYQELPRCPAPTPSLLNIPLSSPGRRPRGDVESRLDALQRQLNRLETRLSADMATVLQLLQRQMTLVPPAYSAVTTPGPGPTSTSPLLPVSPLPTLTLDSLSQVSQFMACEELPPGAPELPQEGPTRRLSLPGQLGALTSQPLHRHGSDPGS
Procedure: Briefly, Chinese hamster ovary (CHO) cells stably expressing the hERG channel were dislodged from tissue culture flasks and dispensed into PPC plates. […] During the recording, background leak currents were estimated by a 100 ms step to -80 mV from an initial holding potential of -70 mV and subtracted from the subsequent current measurement. The campaign was conducted in two phases using slight differences in recording protocol. In the first phase, the initial voltage pulse used a 100 ms step to -30 mV from a holding potential of -70 mV, a 2 s conditioning step to +25 mV, and a 2 s test step to -30 mV. During the second phase of the screen, the potential during the conditioning step was raised to +45 mV. In both phases of the campaign, a secondary voltage pulse was applied using the same parameters as the second phase initial pulse. The initial and secondary pulses were applied in the absence of compound, and upon application of 1 μM and 10 μM test concentrations. […]
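Also: peak tail current of the secondary pulse compared with the same well before compound.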

Row | SMILES | hERG current change (%, negative = inhibition) at 10uM
1 | CC(C)(C)c1ccccc1OCCOCCN1CCCCCC1.O=C(O)C(=O)O | -39.1%
2 | O=C(OCCCOC(=O)c1ccc(O)cc1)c1ccc(O)cc1 | -17.3%
3 | CCOc1ccccc1NC(=O)C1CCCCN1S(=O)(=O)c1ccc(F)cc1 (stereo not shown) | -2.26%
4 | O=C(CCCn1c(=O)c2ccccc2n(Cc2cccc(F)c2)c1=O)NC1CCN(Cc2ccccc2)CC1 | -68.6%
5 | Cn1cc(S(=O)(=O)N2CCCC2)cc1C(=O)NCCc1ccccc1 | -2.66%
6 | Cc1ccc(Cn2c(C)c3cnn(CC(=O)NC4CCCC4)c(=O)c3c2C)cc1 | 7.2%
7 | O=C(CCCC(=O)N1CCN(c2ccc([N+](=O)[O-])cc2)CC1)c1ccccc1 | -72%
8 | N#C/C(=C/c1ccc(Sc2nc3ccccc3[nH]2)o1)c1ccccc1F | -7.86%
9 | CCc1cc2c(=O)[nH]cnc2s1 | -3.48%
10 | COC(=O)C1=C(C)N(Cc2cccnc2)C(=O)C1 | -0.706%
11 | Cn1c(CN2CCCCC2)nc2cc([N+](=O)[O-])ccc21 | -0.791%
12 | COc1ccc(C(=O)N/C(=C\c2ccc(Cl)cc2)C(=O)NCC2CCCO2)cc1 (stereo not shown) | -38%
13 | O=c1c2ccccc2nc(-c2ccccc2)n1Cc1ccc(Cl)cc1 | -15.7%
14 | O=C(N/N=C/c1cccnc1)c1cccc(F)c1 | 2.67%
15 | Nc1c(NCCc2ccccc2)c2ccccc2oc1=O | -11.9%
16 | Cn1c(=O)n(C)c2cc([N+](=O)[O-])c(N3CCN(C(=O)C(C)(C)C)CC3)cc21 | -8.56%
17 | CCc1ccc(N(C(=O)Cc2cccs2)C(C(=O)NC2CCCCC2)c2cn(C)nc2C)cc1 (stereo not shown) | -21.4%
18 | COc1cccc(-n2c(SCC(=O)NCCC3=CCCCC3)nc3n[nH]c(C)c3c2=N)c1 | -58.9%
19 | Cc1ccc(C(=O)Nc2cccc(S(=O)(=O)N3CCCC3)c2)o1 | -9.98%
20 | O=C1Nc2ccc(S(=O)(=O)NCc3ccco3)c3cccc1c23 | -16.2%

Row | SMILES | hERG current change (%, negative = inhibition) at 10uM
21 | Cc1nn(CCCC(=O)N2CCc3ccccc3C2)c(=O)c2cc3sccc3n12 | -75.5%
22 | Cc1nn(Cc2ccccc2)c(C)c1NC(=O)CCC(=O)O | 2.81%
23 | Cc1cccc(-n2cc(CN3CCCN(C=O)CC3)c(-c3cccc(F)c3)n2)c1 | -10.8%
24 | CCOc1ccc(NC(=O)CN(C)C(=O)Cc2c(C)nc3ccccc3c2C)cc1OCC | -47%
25 | COc1ccc(CCN2CC(C(=O)N(C)CCOc3ccccc3)CCC2=O)cc1 (stereo not shown) | -57.2%
26 | Cc1cccc(OCc2n(CC(=O)OC3CC(C)CCC3C(C)C)c3ccccc3[n+]2C)c1.[Cl-] (stereo not shown) | -75%
27 | Cc1ccc([N+](=O)[O-])c(OCCN2CCc3ccccc3C2)c1.O=C(O)C(=O)O | -23.3%
28 | COC(=O)CNc1cc(S(=O)(=O)N2CCCCC2)ccc1Oc1cccc(C)c1 | -30.7%
29 | COc1cccc(OC)c1C(=O)Nc1cccc(-n2cnnn2)c1 | 15.7%
30 | Cc1cc2c(cc3c(=O)n(CC(=O)NCCCN4CC(C)CC(C)C4)ncn32)s1 (stereo not shown) | -53.4%
31 | CC(=O)Nc1c(O)n(C)c2ccccc12 | 13.6%
32 | COc1ccc(N(CC(=O)N2CCN(c3ccc(Cl)cc3)CC2)S(=O)(=O)c2c(C)n[nH]c2C)cc1 | -10.1%
33 | CCCCCCC(=O)N1C/C=C\C(c2ccc(OC)cc2)N(Cc2ccc(F)cc2)C(=O)C1 (stereo not shown) | -43.7%
34 | COCCSc1ccccc1C(=O)Nc1ccc([N+](=O)[O-])cc1OC | -39.9%
35 | C#CCOCCOCCOCCNc1nc(N2CCN(C(=O)CCCCCCCCCCNC(=O)Cn3cc(C[C@@H](C)O)nn3)CC2)nc(N2CCN(C(=O)CCCCCCCCCCNC(=O)[C@H](CCCCN)n3cc(CCCC(=O)O)nn3)CC2)n1 | -1.72%
36 | O=C(CSc1nc(O)c(C2CCCCC2)c(=O)[nH]1)Nc1ccc(F)cc1 | 22.4%
37 | CCOC(=O)C1CCN(C(=O)CSc2cc(=O)n(CC)c3ccccc23)CC1 | -29.4%
38 | O=C(NCC1CCCN(Cc2cccc(OCCO)c2)C1)c1ccc(F)cc1 (stereo not shown) | -16.3%
39 | O=C(c1cc([N+](=O)[O-])ccc1Cl)N1CCN(c2ccc(F)cc2)CC1 | -27.9%
40 | COc1ccc2nc(NC(=O)C3CC(=O)N(c4ccccc4)C3)sc2c1 (stereo not shown) | -51.7%
